Shiga toxin inh = A qHTS for Small Molecule Inhibitors of Shiga Toxin; Vero cells, Shiga toxin protein synthesis inhibition reporter; inhibition, % at 38.7 µM; 9.2% of 290,000 active; in the data active = inhibition mostly above about 28%, no sharp cut-off; inactive = mostly below about 43%; also: 0% is about no effect
HCMV inh = qHTS Assay for inhibitors of the human cytomegalovirus (HCMV); HFF cells, HCMV-luciferase reporter, 72 h; hits give low values; activity change, negative = inhibition, % at 57.5 µM; 4.5% of 410,000 active; AID 1259415, 2018; in the data active = activity change below about -60%; inconclusive = no clear call, values can overlap the other calls; inactive = above about -39%; also: % is scaled to controls: 0 for no effect and ±100 for the full control effect
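Steps: HFFs plated, 16 h 37C; compounds added; HCMV-luciferase added to MOI 1 PFU/cell; 72 h 37C; OneGlo reagent, 5 min room temperature; luminescence read, normalized to controls.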
Pf growth 96h = Primary qHTS for delayed death inhibitors of the malarial parasite plastid, 96 hour incubation. AID 504834, 2011. 6.9% of 320,000 active. Potency, µM (doses to about 28.7 µM), inactives show at the top dose activity change, negative = inhibition, actives largely listed as inhibitors. P. falciparum luciferase reporter growth, 96 h; also: potency is read from the fitted curve at half-maximal effect; % is scaled to controls: 0 for no effect and ±100 for the full control effect
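Cell-based qHTS: luciferase-tagged P. falciparum in erythrocytes (2% hematocrit, 0.05% parasitemia final) incubated with compounds for 96 hours, 37 C, 5% CO2; luciferase detection reagent then added and luminescence measured.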
HCV inh = qHTS Assay for Inhibitors of Hepatitis C Virus (HCV); Huh7.5.1 HCVcc-Cre infection, luciferase reporter, 44 h; Potency, µM (titrated, usually from 41.8 µM), for the others: top-dose activity change, negative = inhibition, most hits filed as inhibitors; 3.4% of 340,000 active; AID 651820, 2012; also: potency is read from the fitted curve at half-maximal effect; % is scaled to controls: 0 for no effect and ±100 for the full control effect
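Cells seeded at 1,000/well and cultured 4 h, then compounds added followed by HCVcc-Cre virus (~0.5 moi). After 44 h further culture, luciferase substrate was added, plates held 15 min at room temperature, and luminescence read for 15 sec.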
Pf growth 48h = Primary qHTS for delayed death inhibitors of the malarial parasite plastid, 48 hour incubation; P. falciparum luciferase growth in erythrocytes, 48 h; Potency, µM (titrated, usually from 28.7 µM), for inactives: top-dose activity change, negative = inhibition, actives largely listed as inhibitors; 5.9% of 310,000 active; also: potency is read from the fitted curve at half-maximal effect; % is scaled to controls: 0 for no effect and ±100 for the full control effect
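Luciferase-expressing parasites in RBCs, 2% Hct / 0.1% parasitemia final; RPMI 1640 + 0.5% Albumax; 37 C, 5% CO2, one generation; luminescence read-out, lower signal = inhibition.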
CHX counter = Cycloheximide Counterscreen for Small Molecule Inhibitors of Shiga Toxin; 12% of 300,000 active; max response, %; cell reporter, cycloheximide protein synthesis inhibition counterscreen; in the data active = max response mostly above about 13%, no sharp cut-off; inactive = mostly below about 14%; also: read at 38.3 µM for the half of the compounds with a filed dose; 0% is about no effect
Active calls of the source: *; [ ] = remark or other dose. Rows were chosen to be rich in hits. Some 21% of all compounds tested hit in one or more screens of this group. Unless noted, calls follow the shape of the dose curve; as a rule, active = well fitted inhibition curve with a large enough effect; inconclusive = small, poorly fitted or top-dose-only effect, or another doubt; inactive = no such curve, though single readings can be large or run the other way.

What do the screens show for `O=C1NC(=O)N(c2ccc(Cl)cc2)C(=O)/C1=C/c1coc2ccc(O)cc2c1=O`?
Shiga toxin inh: 6.1; HCMV inh: -22.5; Pf growth 96h: 24.9%; HCV inh: 16.4%; Pf growth 48h: -0.4%; CHX counter: 6.0

How did Cc1cc(C(=O)N2CCN(c3ccccc3)CC2)no1 do in these assays?
Shiga toxin inh: 2.0; HCMV inh: 14.4; Pf growth 96h: 46.1%; HCV inh: 14.0%; Pf growth 48h: 5.5%; CHX counter: -3.6

How did CN(C(=O)c1cccc(NC(=O)Cc2cccc(NC(=O)C3CCCN(C(=O)C4CCCC4)C3)c2)c1)C1CC1 (configuration not stated) do in these assays?
HCMV inh: -4.2; HCV inh: -10.9%

How did CCOC(=O)N/N=C(\C)c1ccc(Oc2ncccn2)cc1 do in these assays?
Shiga toxin inh: -7.0; HCMV inh: 22.5; Pf growth 96h: 7.0%; HCV inh: 22.6%; Pf growth 48h: 11.6%; CHX counter: -9.6

Results for COc1ccc(/C=N/OCC(=O)NCC(C)C)c(OC)c1 ?
Shiga toxin inh: -4.2; HCMV inh: -34.4; Pf growth 96h: inconclusive; HCV inh: -11.4%; Pf growth 48h: -3.1%; CHX counter: -0.8

What do the screens show for `O=C(NCc1ccccc1C(F)(F)F)c1cccc2c1C(=O)c1ccc(N3CCOCC3)cc1S2(=O)=O`?
HCMV inh: -13.1; HCV inh: -5.7%

What do the screens show for `COc1cc(C(=O)NNC(=O)c2ccc3ccccc3n2)cc(OC)c1OC`?
HCMV inh: 46.5; Pf growth 96h: -73.4%; HCV inh: inconclusive; Pf growth 48h: inconclusive

Results for O=C(Cn1cnc2ccccc2c1=O)c1ccc2c(c1)OCCO2 ?
Shiga toxin inh: 70.0*; HCMV inh: 16.0; Pf growth 96h: inactive; HCV inh: 17.3%; Pf growth 48h: 199.5%; CHX counter: 49.6*

What do the screens show for `OCCN(CC(O)Cn1ccc2ccccc21)CC(O)Cn1ccc2ccccc21` (configuration not stated)?
Shiga toxin inh: -17.0; HCMV inh: 90.8; Pf growth 96h: 11.3%; HCV inh: 2.2%; Pf growth 48h: inconclusive; CHX counter: -0.3

What do the screens show for `O=C(Cn1cc2c(n1)CCCC2)NCc1cccs1`?
Shiga toxin inh: -4.6; HCMV inh: 10.7; Pf growth 96h: 5.22µM*; HCV inh: 7.7%; CHX counter: 2.7

What do the screens show for `COc1ccc(CCNC(=O)c2ccc3c(c2)N(Cc2ccccc2)CCS3)cc1OC`?
Shiga toxin inh: 3.9; HCMV inh: 0.0; Pf growth 96h: inconclusive; HCV inh: 10µM*; Pf growth 48h: -24.2%; CHX counter: -3.0

Results for COC(=O)c1cc(C(=O)c2ccc(C(C)(C)C)cc2)c[nH]1 ?
Shiga toxin inh: 97.1*; HCMV inh: -17.4; Pf growth 96h: 23.9%; HCV inh: -26.1%; Pf growth 48h: -26.7%; CHX counter: 32.2*

Results for C[C@H](CO)N1C[C@H](C)[C@@H](CN(C)C(=O)Nc2ccc3c(c2)OCO3)Oc2c(NC(=O)c3ccncc3)cccc2C1=O ?
HCMV inh: 3.5; HCV inh: 1.7%

Results for C[C@H](O)[C@@H]1C(=O)N2CCc3c([nH]c4cccc(-c5ccccc5)c34)[C@@H]2C[C@@H]1N(C)CC1CCCCC1 ?
HCMV inh: 69.1

What do the screens show for `CCN1CCc2c(OCC(=O)N3N=C(c4cccs4)CC3c3ccc(F)cc3)cccc2C1=O` (configuration not stated)?
Shiga toxin inh: -0.9; HCMV inh: -5.7; Pf growth 96h: inconclusive; HCV inh: 10µM*; Pf growth 48h: 9.28µM*; CHX counter: -2.9

Results for O=C(COC(=O)c1ccc(-n2cnnn2)cc1)Nc1cc(Cl)ccc1F ?
HCMV inh: -17.5; Pf growth 96h: 6.9%; HCV inh: 3.0%; Pf growth 48h: 22.4%

How did Cc1cccc(Nc2nc(N)c([N+](=O)[O-])c(N3CCC(C)CC3)n2)c1 do in these assays?
Shiga toxin inh: -3.0; HCMV inh: -37.8; Pf growth 96h: inconclusive; HCV inh: inconclusive; Pf growth 48h: inconclusive; CHX counter: -5.2

Results for CCCCc1nc2cc(C(=O)N3CCNC(=O)C3)ccc2o1 ?
Shiga toxin inh: 1.2; HCMV inh: 0.0; Pf growth 96h: inconclusive; HCV inh: 14.9%; Pf growth 48h: 18.5%; CHX counter: 14.4*

What do the screens show for `Cc1cccc(/C=N\Nc2cn[nH]c(=O)c2Cl)c1`?
Shiga toxin inh: 35.9*; HCMV inh: 149.3; Pf growth 96h: 24.9%; Pf growth 48h: 1.2%; CHX counter: 16.4*

What do the screens show for `S=c1[nH]nc(COc2ccccc2)n1/N=C/c1ccco1`?
Shiga toxin inh: -5.5; HCMV inh: inconclusive; Pf growth 96h: 0.3%; HCV inh: 13.5%; Pf growth 48h: 8.2%; CHX counter: -2.7

What do the screens show for `COc1ccc(C=C(c2nc3ccccc3s2)c2nc3ccccc3s2)cc1O`?
Shiga toxin inh: active; HCMV inh: -83.5*; Pf growth 96h: inconclusive; HCV inh: inconclusive; Pf growth 48h: inconclusive; CHX counter: 89.0*

How did O=C1c2ccccc2C(=O)N1CC1c2ccccc2CCN1C(=O)C1CCCCC1 (configuration not stated) do in these assays?
Shiga toxin inh: 2.2; HCMV inh: inconclusive; Pf growth 96h: 11.7µM*; HCV inh: 6.1%; CHX counter: 1.5

What do the screens show for `CCN(CC)S(=O)(=O)c1ccc(N2CCOCC2)c(NC(=O)c2c3c(nc4ccccc24)CCC3)c1`?
Shiga toxin inh: -2.9; HCMV inh: -31.1; Pf growth 96h: 4.65µM*; HCV inh: inconclusive; Pf growth 48h: 7.38µM*; CHX counter: -2.5

Results for COc1ccc(-n2c(-c3ccco3)n[nH]c2=S)cc1 ?
Shiga toxin inh: 42.6; HCMV inh: -2.3; Pf growth 96h: -9.2%; HCV inh: 2.0%; Pf growth 48h: -19.6%; CHX counter: -4.1

How did COc1cc(OC)cc(C(=O)NCC2CCCN(Cc3cccc(C(C)=O)c3)C2)c1 (configuration not stated) do in these assays?
Shiga toxin inh: -3.9; HCMV inh: -15.3; Pf growth 96h: 8.28µM*; HCV inh: -13.6%; Pf growth 48h: inconclusive; CHX counter: 1.3

What do the screens show for `COc1ccc(OC)c(NC(=O)c2cc3ccccc3cc2OC)c1`?
Shiga toxin inh: 43.3; HCMV inh: 41.1; Pf growth 96h: inconclusive; HCV inh: inconclusive; Pf growth 48h: -7.9%; CHX counter: 2.4

Results for CC(=O)Nc1sc(N/N=C\c2ccccc2Cl)nc1-c1cccs1 ?
Shiga toxin inh: 81.6*; HCMV inh: -83.4*; Pf growth 96h: inconclusive; HCV inh: -17.6%; Pf growth 48h: inconclusive; CHX counter: 73.1*

Results for Oc1ccc(/C=C/c2ccc3ccccc3n2)cc1 ?
Shiga toxin inh: 23.8; HCMV inh: -67.8*; Pf growth 96h: inconclusive; HCV inh: inconclusive; Pf growth 48h: 195.9%; CHX counter: 7.2

How did COc1ccccc1NC(=O)CCN1C(=O)c2ccccc2C1=O do in these assays?
Shiga toxin inh: -3.3; HCMV inh: 6.9; Pf growth 96h: 172.9%; HCV inh: -1.7%; CHX counter: -3.6

What do the screens show for `Nc1c(C(=O)Nc2ccc(S(=O)(=O)N3CCCC3)cc2)sc2nc3cc4c(cc3cc12)CCC4`?
Shiga toxin inh: 21.6*; HCMV inh: inconclusive; Pf growth 96h: -9.4%; HCV inh: inconclusive; Pf growth 48h: 1.85µM*; CHX counter: 27.4*

Screening results (PubChem BioAssay)
